From PubChem BioAssay AID624417 (National Center for Advancing Translational Sciences (NCATS), 2012)
Hit rate of the full screen: of about 410,000 compounds, about 6,400 (1.6%) were called active. About 20% were inconclusive and are not listed. Calls follow the shape of the dose curve; as a rule, active = well fitted inhibition curve with a large enough effect; inconclusive = small, poorly fitted or top-dose-only effect; inactive = no such curve, though single readings can be large or run the other way. The entries come from a sample that favours actives as a whole.

These compounds were tested against Glucagon-like peptide 1 receptor (Homo sapiens) (UniProt P43220) (assay: qHTS of GLP-1 Receptor Inverse Agonists (Inhibition Mode)). Settings: HEK293 GLP-1R CRE-luciferase, luminescence, 24 h, GLP-1R form is constitutively active; series mostly up to 38.3 µM.
Chain of Glucagon-like peptide 1 receptor (Homo sapiens) (P43220 whole entry, looked up): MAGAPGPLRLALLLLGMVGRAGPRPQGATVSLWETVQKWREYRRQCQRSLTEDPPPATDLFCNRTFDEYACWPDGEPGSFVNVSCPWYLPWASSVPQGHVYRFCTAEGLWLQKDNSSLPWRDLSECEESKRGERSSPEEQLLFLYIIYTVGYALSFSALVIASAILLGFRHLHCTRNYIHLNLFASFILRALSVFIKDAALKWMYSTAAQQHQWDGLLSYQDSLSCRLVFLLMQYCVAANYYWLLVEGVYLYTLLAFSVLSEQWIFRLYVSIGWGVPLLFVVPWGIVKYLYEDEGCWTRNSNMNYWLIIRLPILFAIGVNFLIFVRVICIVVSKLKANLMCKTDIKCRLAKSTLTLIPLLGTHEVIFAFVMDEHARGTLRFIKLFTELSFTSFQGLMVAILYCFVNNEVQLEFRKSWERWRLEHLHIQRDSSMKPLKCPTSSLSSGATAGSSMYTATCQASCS
In short: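 qHTS in 1536-well format: reporter HEK293 cells expressing constitutive GLP-1R activity in DMEM + 10% Nu serum, 24 hr with compounds at 37 deg C, luminescence read after 12 min with detection reagent.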
Also: nearly all actives have a fitted effect of over 55% in size.
Potency is read from the fitted curve at half-maximal effect.

Potency, inactive:
CC(=O)Nc1cccc(-c2cc3nc(NCc4cccnc4)n(C)c(=O)c3s2)c1, N#Cc1ccc(-c2ccc3nccn3c2)cc1, c1ccc(-c2nnc(N3CCOCC3)c3ccccc23)cc1, O=C(/C=C/c1ccc(F)cc1)Nc1cccc(S(=O)(=O)Nc2cccc(C(F)(F)F)c2)c1, O=C(COC(=O)CCc1c[nH]c2ccccc12)Nc1cccc(Cl)c1, O=C(OCC(=O)N1CCCCCC1)c1cccc(Cl)c1Cl, Cc1cccc(C)c1-n1nnnc1C1(C)CCC(=O)N1CCOc1ccccc1 (stereo not drawn), O=C(NC1(C(F)(F)F)NC(=O)N(C2CCCCC2)C1=O)c1ccco1 (stereo not drawn), CCOC(=O)[C@]12CCC=C1N(Cc1ccccc1)C(=O)[C@H](CC(=O)N1CCCC1)C2, COc1ccc([C@H]2CC(=O)C[C@@H](CCn3cc(CC4CCCC4)nn3)O2)cc1, COc1ccc(CN2C(=O)C(CC(=O)NCc3cccc4ccccc34)CC(C(=O)N3CCOCC3)=C2C)cc1 (stereo not drawn), COc1ccc(NC(=O)C2=NNC(=O)CC2)cc1S(=O)(=O)N1CCCCC1, Cc1ccc(S(=O)(=O)N(CCc2ccccc2)c2ccc3c(c2)C2CC3CCN2C(=O)OCc2ccccc2)cc1 (stereo not drawn), CCN(CC(=O)Nc1cc(Cl)ccc1C)C(=O)CN1C(=O)NC2(CCCC2)C1=O, O=S(=O)(c1cccc(C(F)(F)F)c1)N1CCN(c2cnccn2)CC1, COCOCCn1cc(CN2CCS(=O)(=O)N(Cc3ccc(-c4cccc(N(C)C)c4)cc3)C(CC(C)C)C2=O)nn1 (stereo not drawn), CC(=O)Nc1ccc(NC(=O)CSCc2cnn(-c3ccccc3)c2-n2cccc2)cc1, Cc1c(NC(=O)CSc2nnc(-c3cccnc3)n2N)c(=O)n(-c2ccccc2)n1C, CCc1noc(C)c1C(=O)OCC(=O)c1ccc(NC(=O)CC(C)C)cc1, CC(C)(C)NC(=O)Cn1nnc(-c2ccccc2Cl)n1, COc1ccc(C(CNC(=O)c2ccc(S(=O)(=O)Nc3ccccc3F)cc2)N(C)C)cc1 (stereo not drawn), O=C1c2ccccc2C(=O)C1c1ccccc1F, C[C@@H]1CN([C@@H](C)CO)S(=O)(=O)c2ccc(-c3ccc(C(=O)N(C)C)cc3)cc2O[C@@H]1CN(C)Cc1ccccc1C(=O)O, COC(=O)Cc1ccc(OC2(C)CCN(Cc3ccc4c(c3)OCCO4)C2)cc1 (stereo not drawn), Cc1[nH]c2ccccc2c1C(=O)C(C)Sc1nnc(C2CC2)o1 (stereo not drawn), O=C(/C=C/[C@H]1O[C@@H](n2ccc(=O)[nH]c2=O)[C@H](O)[C@@H]1O)NCc1ccccn1, COc1ccc(C(=O)C(OP(=O)(OC)OC)c2ccccc2OC)cc1 (stereo not drawn), O=C(O)c1ccccc1-c1cccc2nncn12, COc1ccccc1N1CCN(S(=O)(=O)CCNC(=O)COc2ccc(F)cc2)CC1, COc1cccc(NC(=O)C2CCCN2C(=O)OCc2ccccc2)c1 (stereo not drawn), COc1cc(C2CC(=O)c3cnc(NC(C)=O)nc3C2)cc(OC)c1OC (stereo not drawn), COc1ccc(C(=O)NCC2CCCO2)cc1S(=O)(=O)NCc1ccc(Cl)cc1 (stereo not drawn), COc1ccc(S(=O)(=O)N(C)C)cc1NC(=O)COC(=O)c1n[nH]c2ccccc12, C[C@H]1CN([C@@H](C)CO)C(=O)CCCn2nncc2CO[C@@H]1CN(C)S(=O)(=O)c1cccc(C#N)c1, CC1CN(C(=O)c2cccc(NS(=O)(=O)c3ccc(Br)cc3)c2)CC(C)O1 (stereo not drawn), CC(OC(=O)c1ccc(NC(=O)CC#N)cc1)C(=O)Nc1ccc(S(=O)(=O)N2CCCC2)cc1 (stereo not drawn), CN(C)CCNC(=O)/C(=C/c1cccc([N+](=O)[O-])c1)NC(=O)c1ccccc1, Cc1cc(C)c2sc(NC(=O)c3ccc(S(=O)(=O)N4CCCC4)cc3)nc2c1, CCCS(=O)(=O)NC(=O)C1(C)CCCN(C(=O)c2cccs2)C1 (stereo not drawn), CC1Oc2ccccc2N(Cc2cccnc2)C1=O (stereo not drawn), CC(=O)N1CCN(Cc2cc(=O)oc3cc(C)ccc23)CC1, O=C(Nc1ccc2c(c1)OCCO2)C1c2ccccc2OCC(=O)N1Cc1ccccn1 (stereo not drawn), CCCCN(C)C(=O)C1CCN(Cc2ccccn2)CC1, COc1cnn(-c2ccc([N+](=O)[O-])cc2)c(=O)c1Cl, COc1ccc(CNC(=O)[C@H](Cc2c[nH]c3ccccc23)NC(C)=O)cc1OC, CC1(Oc2cccc(F)c2)CCN(Cc2ccccc2OC(F)F)C1 (stereo not drawn), COc1ccccc1Cc1c(-c2ccc(Cl)cc2)nc2c3ccccc3ccn12, CCOC(=O)N1C(=O)C[C@](Sc2ccc(C)cc2)(C(=O)OC)[C@H]1c1ccccc1, CCn1c(C(O)c2cc(OC)ccc2OC)nc2ccccc21 (stereo not drawn), Cc1ccc2sc(N(CCN(C)C)C(=O)/C=C/c3cccs3)nc2c1C, CN(C)C(CNC(=O)c1cccc(C#N)c1)c1ccco1 (stereo not drawn), O=C(CSc1nnc2ccccn12)c1ccccc1, COCCCn1c(C(=O)NC2CCCCC2)cc2c(=O)n3cccc(C)c3nc21, O=C(NC(Nc1nc2ccc([N+](=O)[O-])cc2s1)(C(F)(F)F)C(F)(F)F)c1ccccc1, CCOc1ccc(C(=O)Nc2ccc3nc4c(c(Nc5ccccc5OC)c3c2)CCCC4)cc1, CCOC(=O)C1C(C)C(C(C)(C)C)N(S(=O)(=O)c2ccc(C)cc2)C1c1ccccc1 (stereo not drawn), Cc1ccc(C(=O)Nc2c(-c3ccccc3)[nH][nH]c2=O)cc1, Cc1nnsc1C(=O)Nc1cccc(Cl)c1C, C=CCOC(=O)c1ccccc1C(=O)OCC=C, COc1ccc(-n2nnnc2-c2nc3ccccc3s2)cc1, O=C(NCc1ccccc1)C1c2ccccc2OCC(=O)N1C1CC1 (stereo not drawn), COc1ccc(C2CC(c3cccc(OC)c3)=NN2c2ccc(S(N)(=O)=O)cc2)cc1 (stereo not drawn), Cc1cc(N)n(-c2ccc(S(=O)(=O)N3CCCC3)cc2[N+](=O)[O-])n1, COc1ccc(CNCCCO)cc1OC, OCCN1CCN(c2ncnc3c2ncn3[C@H]2CN(Cc3ccco3)C[C@@H](CO)O2)CC1, CC(C)C[C@H]1CN([C@@H](Cc2ccccc2)CN2CCC[C@@H]2CN2C(=O)C(=O)NC[C@@H]2Cc2ccc(O)cc2)C(=O)C(=O)N1CCc1ccccc1, O=C(NCCCN1CCOCC1)c1cc(-c2ccc(Cl)cc2)on1, CC(=O)Nc1cccc(-c2csc(Nc3cccc(C)n3)n2)c1, O=C(Nc1cccc2cccnc12)c1cccc2c(Br)cccc12, O=C(COC(=O)CSc1ccccc1)Nc1ccc(F)cc1F, Cc1cccc(N2CC(C(=O)Nc3ccccc3N3CCCC3)CC2=O)c1C (stereo not drawn), COC(=O)C[C@H]1C[C@@H]2c3cc(N(C)C)ccc3O[C@@H]2[C@H](CO)O1, COc1cc(CNc2ncnc3c2ncn3[C@H]2CN(Cc3cccs3)C[C@@H](CO)O2)cc(OC)c1OC, COc1cc(C=C(OC(C)=O)c2ccc3c(c2)OCO3)cc(OC)c1OC, CN1OC[C@@H]2CN(C(=O)c3ccc(-c4ccccc4)cc3)[C@H](c3ccc(-c4cccc(F)c4)cc3)C[C@@H]21, O=C1NC[C@H](CCCCN2CCN(CCc3ccccc3)C(=O)C2=O)N(CC2CCCCC2)C1=O, O=CNc1cc(-c2ccc(C(=O)N3CCOCC3)cc2)cn2c(-c3ccc(F)cc3)cnc12, CCc1nc2c(=O)[nH]cnc2o1

Potency, active:
COc1ccccc1C(CNC(=O)c1cccc(NS(=O)(=O)c2ccc(Br)cc2)c1)N(C)C (stereo not drawn) 10 µM, COc1ccc(-c2ccc(CN3C(CC(C)C)C(=O)N(Cc4cn(CC5CCCCC5)nn4)CCS3(=O)=O)cc2)cc1 (stereo not drawn) 10 µM, Cc1ccc(NC(=S)N(CCCN2CCCC2)Cc2cccn2Cc2ccc(Cl)cc2)cc1 2.24 µM, COc1cccc(CNc2nc(C(F)(F)F)nc3ccccc23)c1 10 µM, CCOc1ccc(N(Cc2ccccc2)C(=O)c2nc(SCC)ncc2Cl)cc1 5.62 µM, COc1ccc(/C=N/Nc2ncnc3sc4c(c23)CCCC4)cc1O 10 µM, CCOC(=O)N/N=C/c1cn(Cc2ccccc2Cl)c2ccccc12 7.94 µM, COC(=O)Nc1nc2ccc(Sc3ccccc3)cc2[nH]1 1.12 µM, O=C1OCCN1C(=O)[C@H]1[C@H](c2ccc(Cl)cc2)C(c2cccc(Cl)c2)=NN1c1ccc(Br)cc1 7.94 µM, CC1CCc2sc(C(=O)NCC(c3ccco3)N3CCCCC3)cc2C1 (stereo not drawn) 8.91 µM, O=C(CN1CCCCCC1)Nc1ccc(Br)cc1Br 10 µM, Cc1ccc(CCNC(=O)C2CCN(c3nnc(-n4cccc4CNc4ccc(C)cc4)s3)CC2)cc1 4.47 µM, CC12c3ccccc3C(c3ccccc31)C1C(=O)N(Cc3cccnc3)C(=O)C12 (stereo not drawn) 8.91 µM, CCOc1cccc(/C=C/c2ccc3ccccc3n2)c1OC(C)=O 10 µM, COc1cc(OC)cc(C(=O)NC2CCN(C(=O)N3c4ccccc4Sc4ccccc43)CC2)c1 10 µM, Cn1c2ccccc2c2c(C(=O)N3CCN(c4ccc(F)cc4)CC3)cn(C3CCCC3)c(=O)c21 10 µM, CCn1ccnc1CN1CCCC(C(=O)c2ccc3c4c(cccc24)CC3)C1 (stereo not drawn) 11.2 µM, CCC1(CC)Cc2ccccc2-c2nc3ccccc3c(=O)n21 8.91 µM, Cc1ccccc1N1CCN(Cc2nc(Cc3ccccc3F)no2)CC1 11.2 µM, Cc1cc(C(C)(C)C)oc1C(=O)N(CC(=O)NC1CCCC1)Cc1ccc(Cl)cc1 7.08 µM
